Results: PubChem BioAssay (NCI)
Several values for one entry are separate records, joined by “and”; a condition that tells them apart may be missing. Equal entries are not always repeated. About 83,000 compounds went through this panel and 20% of them were active in at least one assay; those are over-represented in the sample as a whole.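 Assay: single dose, 48 h. Readout: percent growth (0 = no net growth; negative = cell death). Active: <10.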 Activity calls are given as the source filed them.

What was measured:
Assay in all cases: NCI-60 one-dose screen, 48 h (100 = growth as untreated, 0 = no growth, -100 = all killed)
[1] = system: SR leukemia
[2] = system: RPMI-8226 leukemia
Procedure: (§1) Growth inhibition of the RPMI-8226 human tumor cell line is measured as a screen for anti-cancer activity. Cells are grown in 96 well plates and exposed to the test compound for 48 hours. Compounds are tested at a single concentration, which is 10^-5 M for most compounds. The reported endpoint is percent growth (GI% or GIPRCNT), where numbers from 0 - 100% represent growth inhibition, and numbers from -100% - 0 represent cell death. For example, a value of 40 represents 60% growth inhibition. A value of 0 means no net growth occurred over the course of the experiment. A value of -40 indicates 40% of cells at the beginning of the experiment died by the end of the experiment. A value of -100 means all cells are dead at the end of the experiment.
(§2) NCI-60 Human Tumor Cell Lines Screen was performed using the standard one-dose NCI protocol, which is described in more detail at https://dtp.cancer.gov/discovery_development/nci-60/default.htm.
(§3) Compounds with GIPRCNT values below 10 were considered active. Activity score was based on GIPRCNT using the following formula: […]
(§4) Score is 0 for GIPRCNT values of 100 or above, 50 for GIPRCNT values of 0, and 100 for GIPRCNT values of -100.

[3] = system: OVCAR-8 ovarian; conditions: 10 µM
[4] = system: OVCAR-5 ovarian
[5] = system: OVCAR-4 ovarian
[6] = system: SK-OV-3 ovarian
[7] = system: IGROV1 ovarian
[8] = system: OVCAR-3 ovarian
[9] = system: HS 578T breast
[10] = system: NCI/ADR-RES ovarian
[11] = system: T-47D breast
[12] = system: BT-549 breast
[13] = system: MDA-MB-435 melanoma
[14] = system: SW-620 colon
[15] = system: MCF7 breast
Procedure: as §1, with “MCF7” for “RPMI-8226”
as §2, §3, §4

[16] = system: HCT-116 colon
[17] = system: HCC-2998 colon
[18] = system: KM12 colon

Measured: growth

COc1ccc2sc3cccc(NCCN(C)C)c3c(=O)c2c1
30.5% (inactive) and -72.8% (active): [15]; 10 µM
70.7% (inactive) and -34.7% (active): [11]; 10 µM
24.5% (inactive) and -79% (active): [14]; 10 µM
40.9% (inactive) and 7.16% (active): [3]
31.3% (inactive) and -86.9% (active): [13]; 10 µM
18.5% (inactive) and -76.2% (active): [16]; 10 µM
41.2% (inactive) and -2.42% (active): [7]; 10 µM
38.3% (inactive) and -7.99% (active): [18]; 10 µM
53.1% (inactive) and 9.58% (active): [4]; 10 µM
57.2% (inactive) and 3.91% (active): [6]; 10 µM
64.7% (inactive) and -8.94% (active): [5]; 10 µM
81.2% (inactive) and 8.98% (active): [9]; 10 µM
inactive: [8]; 10 µM 61.6% and 22.1% | [10]; 10 µM 48.5% and 14.7% | [12]; 10 µM 80.1% and 29.6%
28.1% (inactive) and -83% (active): [17]; 10 µM
70.2% (inactive) and -6.71% (active): [2]; 10 µM
active: [1]; 10 µM -31.7%

CN(Cc1cnc2nc(N)nc(N)c2n1)c1ccc(C(=O)N[C@@H](CCC(=O)O)C(=O)O)cc1
inactive: [1]; 2.5 µM 32% | [1]; 10 µM 26.8% | [2]; 2.5 µM 33.9% | [2]; 10 µM 41.7% | [4]; 2.5 µM 41.1% | [4]; 10 µM 27.2% | [5]; 2.5 µM 93.4% | [5]; 10 µM 105% | [6]; 2.5 µM 75% | [6]; 10 µM 56.2% | [7]; 2.5 µM 38.7% | [7]; 10 µM 21% | [8]; 2.5 µM 54.2% | [8]; 10 µM 47.8% | [9]; 2.5 µM 27.4% | [10]; 2.5 µM 29% | [11]; 2.5 µM 55.6% | [11]; 10 µM 46.2% | [12]; 2.5 µM 40.9% | [12]; 10 µM 46.9% | [13]; 2.5 µM 25.7% | [13]; 10 µM 27.2% | [14]; 2.5 µM 41.9% | [14]; 10 µM 35.6% | [15]; 2.5 µM 24.4% | [15]; 10 µM 17.2% | [16]; 2.5 µM 18.5% | [16]; 10 µM 22.7% | [17]; 10 µM 106% | [18]; 2.5 µM 30.6% | [18]; 10 µM 31.9%
active: [10]; 10 µM 7.09% | [17]; 2.5 µM 8.58%

CC[C@@]1(O)C(=O)OCc2c1cc1n(c2=O)Cc2cc3c(CN(C)C)c(O)ccc3nc2-1
8.58% (active) and 13.8% (inactive): [4]; 10 µM
13.9% (inactive) and 5.76% (active): [10]; 10 µM
inactive: [5]; 10 µM 14% | [6]; 10 µM 10.6% and 20.4% | [7]; 10 µM 15.3% | [9]; 10 µM 28.5%
active: [1]; 10 µM -5.49% | [2]; 10 µM -28.3% | [3] 3.57% | [8]; 10 µM -21.7% and -9.74% | [11]; 10 µM 9.96% and 8.7% | [12]; 10 µM -1.81% and -14.9% | [13]; 10 µM -44.2% and -55% | [14]; 10 µM 9.23% and 7.32% | [15]; 10 µM 1.58% and 5.19% | [16]; 10 µM 0.82% and -14.2% | [17]; 10 µM -14.2% and -26.3% | [18]; 10 µM 6.1% and -42.5%

CC/C(=C(\c1ccccc1)c1ccc(OCCN(C)C)cc1)c1ccccc1
inactive: [3] 60.5% | [5]; 10 µM 46.3% | [6]; 10 µM 76.8% | [6]; 12.5 µM 32.6% | [7]; 10 µM 41.2% | [8]; 10 µM 52.9% | [9]; 10 µM 60.5% | [10]; 10 µM 43.2% | [12]; 10 µM 69.8% | [13]; 10 µM 37.8% | [16]; 10 µM 26.2% | [17]; 10 µM 16.3% | [18]; 10 µM 25%
active: [1]; 10 µM -18.9% | [1]; 12.5 µM -27.2% | [2]; 10 µM -28.3% | [2]; 12.5 µM -38.1% | [4]; 12.5 µM -83.1% | [5]; 12.5 µM 2.45% | [7]; 12.5 µM -20.4% | [8]; 12.5 µM -6.16% | [9]; 12.5 µM -70.9% | [10]; 12.5 µM -41.2% | [11]; 12.5 µM -18.5% | [12]; 12.5 µM -96% | [13]; 12.5 µM -87.2% | [14]; 10 µM 4.89% | [14]; 12.5 µM -50.4% | [15]; 10 µM -10.3% | [15]; 12.5 µM -61.6% | [16]; 12.5 µM -98.1% | [17]; 12.5 µM -96.2% | [18]; 12.5 µM -74.4%
